BoNT-A LC inh2 = blocks Botulinum neurotoxin A light chain protease; multiplex microsphere protease substrate cleavage, flow cytometry; inhibition, % at 10 µM; actives 0.17% (n = 360,000); AID 588499; note: plate controls were buffer without enzyme for full effect and enzyme alone for no effect
Autofluor counter = flagged as autofluorescent in microsphere protease counterscreen; compound autofluorescence counterscreen, microsphere flow cytometry; stronger effect = higher value; fluorescence intensity (concentration not given with the values); actives 3.1% (n = 360,000); AID 624483; in the data active = fluorescence intensity above about 16000; inconclusive = no clear call, values can overlap the other calls
BoNT-F LC inh = BoNT F light chain protease inhibition; Multiplex microsphere protease cleavage assay, flow cytometry; inhibition, % at 10 µM; AID 588497; actives 0.22% (n = 360,000); in the data active = inhibition above about 35%, passing the limit was not always enough; inconclusive = no clear call, values can overlap the other calls; note: plate controls were buffer without enzyme for full effect and enzyme alone for no effect
Anthrax LF inh2 = anthrax lethal factor protease inhibition; P15917; inhibition, % at 10 µM; multiplex microsphere protease cleavage assay, LF; actives 0.12% (n = 360,000); note: plate controls were buffer without enzyme for full effect and enzyme alone for no effect
An asterisk follows results filed as active; ? = inconclusive. Compounds with a hit are over-represented: about 3.5% of the library has one in this group of screens. Cut-off read from the data, not from the text of the source, unless noted: active = inhibition above about 30%; inconclusive = no clear call, values can overlap the other calls; inactive = below that.

SMILES	BoNT-A LC inh2	Autofluor counter	BoNT-F LC inh	Anthrax LF inh2
Cc1ccc(OCCn2cc(/C=C/C(=O)O)c3ccccc32)cc1	0.0	3734	-5.5	0.8
CC(C(=O)NCCCN1CCOCC1)n1cccc1C(=O)c1ccccc1 (configuration not stated)	0.0	3354	1.0	-4.0
O=C1C2C3C=CC(C3)C2C(=O)N1c1ccccc1 (configuration not stated)	?	22433*	-2.8	-2.5
CC(=O)NCCOC(=O)Nc1ccncc1	6.0	20618*	9.1	-16.2
S=C(NCCc1ccccc1)N1Cc2cc(N3CCCCC3)ccc2-n2nncc2C1	-20.1	32547*	70.4*	-6.6
Cn1c(C(=O)N2CCN(c3cccc(C(F)(F)F)c3)CC2)cc2sccc21	-4.3	21909*	-4.7	-2.8
CCc1nnc(NC(=O)c2ccc(-c3cc(C(F)(F)F)ccc3Cl)o2)s1	-0.8	11257	-9.3	-3.4
CCc1cc(N2CCOCC2)cc2c1[nH]c1ccccc12	7.8	17063*	8.5	-9.6
CCC(C)NC(=O)c1cnn2c1NC(c1ccc3c(c1)OCO3)CC2C(F)(F)F (configuration not stated)	1.4	19687*	0.8	-0.8
Cn1cnc(S(=O)(=O)N2CCCC(c3cc(C(=O)Nc4ccc(F)c(Cl)c4)no3)C2)c1 (configuration not stated)	0.1	3504	9.2	-0.4
O=C(Nc1cccc(C(=O)O)c1)/C(=C\c1ccccc1)NC(=O)c1ccco1	-0.2	3863	0.4	-7.9
Cc1ccc(NC(=S)NC(=O)c2ccc(Br)o2)c(C)c1	0.3	4549	-0.2	-3.0
COc1cc([N+](=O)[O-])c2nc(C(=O)O)ccc2c1	-1.3	3456	-33.9	-14.0
CC(C)COC(=O)N1CCCCC1c1cc(C(=O)NCc2ccc(F)cc2)no1 (configuration not stated)	0.0	3424	-0.9	-7.8
O=C(Cc1ccccn1)Nc1ccccc1	1.3	22456*	2.3	1.8
O=C1NC(=O)N(Cc2ccccc2Cl)C(=O)/C1=C/N1CCOCC1	0.5	23148*	-2.6	-0.8
COc1ccc(OC)c(NC(=O)Nc2cccc(Cn3cccn3)c2)c1	-1.4	21355*	-2.1	-2.2
O=C(COC(=O)CC1CCCC1)Nc1ccc(Cl)cn1	-0.3	2906	0.3	-11.3
O=C(CN(C(=O)CNC(=O)c1ccco1)c1cccc(F)c1)NC1CCCCC1	2.3	3026	2.7	-8.0
CCOc1cc(NC(=S)Nc2cccc(C)c2)c(OCC)cc1NC(=O)CC(C)C	-0.8	22828*	-4.0	-1.9
CCCCN(CCCC)CC1OCc2ccccc2CO1	-0.7	20889*	-0.7	1.8
O=C(N/N=C/C(Br)=C\c1ccccc1)c1n[nH]c2c1CCC2	-5.1	25111*	-6.7	-3.4
Cc1cccc(Nc2nc(N3CCCC3)nc(N3CCCC3)n2)c1	1.4	22488*	-0.4	-1.5
CCCc1c(-c2ccc(F)cc2F)ncn1Cc1ccccc1OC	-0.3	6104	1.8	0.1
Cc1ccc(N2C(N)=C(C#N)C(c3cccs3)C3=C2CC(C)(C)CC3=O)cc1 (configuration not stated)	?	23727*	-1.2	-1.8
SMILES	BoNT-A LC inh2	Autofluor counter	BoNT-F LC inh	Anthrax LF inh2
O=C(CSCCO)Nc1cccc2ccccc12	?	22778*	-4.5	-3.3
Nc1ccc2ncccc2c1	?	17386*	16.7	-20.5
C=CCNC(=S)NNC(=O)Cn1c(-c2ccccc2)cc(=O)n2ncnc12	-3.3	3880	?	32.0*
Cc1cccc(C)c1-c1ccc(CN2C(CC(C)C)C(=O)N(Cc3cn(CC4CCCCC4)nn3)CCS2(=O)=O)cc1 (configuration not stated)	-1.0	3002	-2.8	4.3
CC(=O)Oc1ccc(N2C(=O)C3C4C=CC(CO)(O4)C3C2=O)cc1 (configuration not stated)	-0.3	2541	-8.0	-0.2
CNC(=O)C(C)NS(=O)(=O)c1ccc(F)cc1 (configuration not stated)	-4.4	21451*	-5.2	-1.2
CCOC(=O)c1ccc(NC(=O)Nc2nncs2)cc1	0.3	3385	-3.0	-3.6
CC1=C(C(=O)N(C(C)C)C(C)C)CC(CC(=O)NC2CCCC2)C(=O)N1CCC1=CCCCC1 (configuration not stated)	-0.3	6351	10.2	-7.6
FC(F)(F)c1cccc(CON=C2CCN(c3ncc(C(F)(F)F)cc3Cl)CC2)c1	0.3	19810*	-1.1	1.3
CC1CCCN(C(=O)c2ccc3c(=O)n(Cc4ccc5c(c4)OCO5)c(=S)[nH]c3c2)C1 (configuration not stated)	0.3	22529*	-2.2	0.6
O=C(C[C@H]1C[C@H]2c3cc(NS(=O)(=O)c4ccc(F)cc4)ccc3O[C@H]2[C@H](CO)O1)NCc1ccncc1	0.2	3774	5.0	-7.0
CC(=O)c1nnn(-c2nc(N3CCCC3)nc(N(c3ccccc3)c3ccccc3)n2)c1C	-2.4	23099*	-6.4	-1.8
CCCOc1ccccc1Nc1nnc(C)c(=O)[nH]1	-5.1	21083*	-6.7	-3.5
O=S(=O)(CCNCc1ccco1)NC1CCCCC1	-0.7	3872	-3.6	-5.0
COc1cc(N2CCCC2)c(OC)cc1/C=C(/C#N)c1ccc(Br)cc1	0.8	20296*	-1.5	-1.3
COC(=O)CSc1nnc(-c2ccncc2)n1N	2.3	19048*	-0.4	-2.6
COC(=O)c1cccc(NC(=O)/C(=C\c2ccccc2)NC(=O)c2ccccc2Cl)c1	-0.5	9655	-0.7	-5.4
COC(=O)c1ccc(N2CCCCC2)c(N)c1	0.2	4217	-4.7	-3.6
C=CCn1c(SCc2cccc3ccccc23)nnc1-c1cccnc1	2.0	21679*	3.1	1.6
COc1ccc(NC(C)=O)cc1NC(=O)CSc1nnc(-c2ccc(F)cc2)n1N	-0.3	20810*	-2.0	-3.1
Cc1nn(-c2ccccc2)c(N2CCCC2)c1/C=N/O	-6.1	24403*	-5.8	0.9
CCCCCOC(=O)c1c(N)n(CCOC)c2nc3ccccc3nc12	0.6	20661*	-1.7	0.8
Cc1ccc(CC(NC(=O)c2ccccc2)C(=O)NC(C)C(=O)O)cc1 (configuration not stated)	5.0	21689*	3.2	2.6
CSc1nc2nc3c(cc2c(=O)n1-c1ccccc1)COC(C)(C)C3	-0.3	2594	0.8	-2.7
CCN(CC)C(=O)c1ccc2c(=O)n(Cc3ccc4c(c3)OCO4)c(=S)[nH]c2c1	-3.6	3321	-25.7	-14.5
SMILES	BoNT-A LC inh2	Autofluor counter	BoNT-F LC inh	Anthrax LF inh2
CC(NC(=O)c1ccc(-c2cc(C(F)(F)F)ccc2Cl)o1)c1ccccc1 (configuration not stated)	?	20639*	-0.2	1.4
CC(C(=O)NC1=NCCS1)N1C(=O)c2ccccc2C1=O (configuration not stated)	-1.9	23583*	-7.3	-4.1
O=C(CSc1nnc(NC2CCCCC2)s1)Nc1ccc(N2CCOCC2)cc1	1.1	22057*	2.0	0.9
CCOC1CCCc2oc(-c3ccc(N(C)C)cc3)c(C(=O)OC)c21 (configuration not stated)	-1.1	5925	0.5	-0.5
CCOc1ccc(-c2nc(S(=O)(=O)c3ccccc3)c(NC)o2)cc1	-1.4	5222	-4.5	-5.2
C[C@@H]1CN([C@H](C)CO)C(=O)CCCn2nncc2CO[C@H]1CN(C)S(=O)(=O)c1ccc(Oc2ccccc2)cc1	0.1	3823	-0.4	0.3
CCOC(=O)N1CCN(C(=O)c2cccn3c(=O)c4sccc4nc23)CC1	?	22718*	-2.6	-7.8

Screening results as filed in PubChem.
